The campaign covered roughly 360,000 compounds. About 750 (0.21%) were called active. Not shown: some 2% with an inconclusive outcome. The sample holds actives, similar compounds and a random draw of the others, so the mix is not that of the screen. A number with no mark means an inactive call. Calls come from the whole dose curve; as a rule, active = well fitted falling curve with a large enough effect; inconclusive = small, poorly fitted or top-dose-only effect; inactive = no such curve, though single readings can be large or run the other way.
assay: qHTS Assay for Inhibitors of the HIV-1 protein Vpr; note: nearly all actives have a fitted effect of over 50% in size; details: S. pombe RE007 Vpr strain, BacTiter-Glo ATP luminescence, 24 h; series mostly up to 92.2 µM; activity change, negative = less growth: at the top concentration
Text: Human immunodeficiency virus type 1 (HIV-1), the causative agent of AIDS, contains a protein called viral protein R (Vpr) that plays an important role in the viral life cycle and the pathogenesis of HIV-1.
These Vpr specific activities include cytoplasmic-nuclear shuttling, induction of cell cycle G2 arrest and cell killing. The cytoplasmic-nuclear shuttling is believed to participate in nuclear transport of the proviral integration complex (PIC). The cell cycle G2 arrest induced by Vpr is thought to suppress human immune functions by preventing T cell clonal expansion and to provide an optimized cellular environment for maximal levels of viral replication. In addition, Vpr induces apoptosis, which may contribute to the depletion of CD4 T cells in HIV-infected patients. Since the Vpr-specific activities have been linked to such clinical manifestation of AIDS as activation of viral replication, suppression of host immune responses and depletion of CD4+ T-lymphocytes, identification of new molecular probes that can inhibit the Vpr activities could potentially provide a new approach to reduce Vpr-mediated detrimental effects in HIV-infected patients, and thus prolong patient's lives. Currently, there are no anti-Vpr drugs.
A fission yeast (Schizosaccharomyces pombe) model system for the Vpr studies has been developed which measures HIV-1 Vpr-induced cell death. This assay will be used for to screen the NIH Molecular Libraries Small Molecule Repository (MLSMR) identify small molecule HIV-1 Vpr inhibitors.
NIH Chemical Genomics Center [NCGC]
NIH Molecular Libraries Probe Centers Network [MLPCN]
Assay Submitter (PI): Richard Zhao, University of Maryland
The fission yeast RE007 strain was used, which carries a single integrated copy of HIV-1 vpr gene in the yeast chromosome. The starting culture was frozen stock 100ul of yeast RE007 in 150ml of *PMG+AL medium, Incubation in 30 degree plus 99% humidity for 18 hours. Next day dispensed 2.5ul of PMG+AL medium in each well to 1536 well white solid plate, then 23nL compound were delivered to each well using a pin tool. Check OD for overnight culture and add cell density at 0.01 for each well, incubation in 30 degree plus 99% humidity for 24 hours. After add 5 ul of *BacTiter/Glo detect reagent to each well at room temperature for 5 minutes then to red out results with Viewlux CCD camera.
% is set by controls: 0 for no effect and ±100 for the full control effect.

SMILES | Potency | activity change, negative = less growth [%]
CCOc1ccc(CCNC(=O)COC(=O)c2ccc(F)c(S(=O)(=O)N3CCOCC3)c2)cc1OCC | – | 15.6
Cc1cccc(C(=O)NCc2nnc(SC(C)C(=O)Nc3nnc(C)s3)n2C)c1 (centres undefined) | – | 31.2
C[C@H](NC(=O)c1ccccc1Cl)C(=O)OCC(=O)N1CCN(c2ccccc2)CC1 | – | -11.8
CCOC(=O)C1=C(CC)Nc2ccccc2N=C1N | – | -6.54
CCOC(=O)N1CCN(S(=O)(=O)c2cc(Br)cc3c2N(C(=O)C2CC2)CC3)CC1 | – | -1.69
O=[N+]([O-])c1ncc(Br)cc1Nc1ccccc1 | – | -26.1
O=C(O)c1ccc(NN=CC2=C(N3CCOCC3)/C(=C/c3ccccc3)CC2)cc1 | 35.5 µM (active) | –
CC(C)(C)S(=O)N1Cc2cc(C(=O)NCCCN3CCOCC3)nc(-c3cccc(-c4cc5ccccc5o4)c3)c2[C@H]1CCO (some centres undefined) | – | -1.2
CCC(c1nnc(SCC(=O)NNC(=O)c2ccccc2)n1Cc1ccccc1)N(C)C (centres undefined) | – | 4.7
COC(=O)[C@@H]1C[C@@]2(O)[C@H](O)[C@H](O)[C@H](O)C[C@H]2N1Cc1ccc(C)s1 | – | 8.05
COc1cc(/C=N\NC(=O)c2nonc2N)c(OC)cc1Br | – | 3.53
CSc1c(SCc2ccccc2)cnn(Cc2ccccc2)c1=O | – | 8.78
CCCCCCCCCCCCn1ccc(=N)cc1 | 11.2 µM (active) | –
CCN(C(=O)COC(=O)/C=C/c1nc2ccccc2s1)C1CCS(=O)(=O)C1 (centres undefined) | – | -22.5
COc1ccc(Br)cc1CNCCc1cccc(Cl)c1 | – | -10.8
CCOc1ccc(NC(=O)c2ccc(NC(=O)C3CCCO3)cc2)cc1 (centres undefined) | – | 2.63
O=C(Cn1nnc2ccccc2c1=O)Nc1cc(C(F)(F)F)ccc1N1CCOCC1 | – | 1.55
CCSC1(SCC)N=C(N)C2(C#N)C(c3ccccc3)NC(C)=CC12C#N (centres undefined) | 4.47 µM (active) | –
O=C(Nc1cccc2ccccc12)c1[nH]c(-c2ccccc2)c2c1C(=O)N(C1CC1)C2=O | – | 8.14
O=C(CNCc1cccs1)Nc1cc(S(=O)(=O)N2CCCC2)ccc1Cl | – | 12.6
O=C1C(Cl)=C(Oc2ccccc2)C(=O)c2ccccc21 | 3.16 µM (active) | –
CC(=O)c1ccc(N2Cc3ccccc3C2)cc1 | – | -0.524
CC1CCCN(CCCNC(=O)CN2C(=O)COc3ccc(S(=O)(=O)N4CCOCC4)cc32)C1 (centres undefined) | – | -1.37
NC(=O)COC(=O)c1sc2cc(F)ccc2c1Cl | 25.1 µM (active) | –
O=C(CN1CCN(c2ncccn2)CC1)Nc1ccccc1C(F)(F)F | – | 3.69

SMILES | Potency | activity change, negative = less growth [%]
Nc1nonc1-n1nnc(C(=O)N/N=C/c2ccc(Cl)cc2)c1-c1ccc2c(c1)OCO2 | – | 6.44
O=C1C=CC(=O)N1c1ccc(N2CCCCC2)cc1 | 2.82 µM (active) | –
O=C1NC(=O)N(c2ccccc2)C(=O)/C1=C/c1ccc([N+](=O)[O-])s1 | 28.2 µM (active) | –
CCOc1ccc(C(C(=O)NCCOC)N(CCOC)C(=O)CCC(=O)Nc2ccccn2)cc1 (centres undefined) | – | -3.53
Cn1cnnc1SCC(=O)NNC(=O)COc1ccc(Br)cc1 | – | 7.44
O=c1[nH][nH]c2c1[C@H](c1ccc(Cl)cc1)O[C@H](CCc1ccccc1)C2 | – | -16.7
O=C(Nc1cccc2ccccc12)NC1CC1 | – | -17
O=P(c1ccc2c(c1)OCCO2)(N1CCOCC1)N1CCOCC1 | – | -6
COc1ccc(N2C(=O)C(CC(=O)Nc3ccccc3)N(Cc3ccc(OC)c(OC)c3)C2=O)cc1 (centres undefined) | – | 6.5
COc1ccc(C2(C)NC(=O)N(CC(=O)c3ccc4c(c3)OCO4)C2=O)cc1 (centres undefined) | – | 2.95
Cc1ccc(NC(=O)[C@H](Cc2ccccc2)NC(=O)C2CCNCC2)cc1 | – | 13.7
Cn1c(=O)cc(OCCCC(=O)N2CCN(c3ccccn3)CC2)c2ccccc21 | – | 8.93
Cc1ccc(Cl)c(NC(=O)CN(C)CC(=O)Nc2ccc(F)c(F)c2F)c1Cl | – | -12.7
CCc1noc(C)c1C(=O)OCC(=O)c1ccc(NC(=O)CC(C)C)cc1 | – | -10.5
CC(=O)Nc1ccc(/C=N/Nc2ccc(C(=O)c3c(C)cc4ccccn34)cc2[N+](=O)[O-])cc1 | – | 5.89
CC(NC(=O)Nc1cccc([N+](=O)[O-])c1)c1ccc2c(c1)OCO2 (centres undefined) | – | 10.8
COc1cc(/C=N/O)cc(Br)c1OCc1cccc(Cl)c1 | 10 µM (active) | –
CC(=O)c1cccc(-n2nnnc2SCC(=O)NNC(=O)C2CCCCC2)c1 | – | 7.04
Clc1ccc(-c2nc3ccccn3c2CN2CCSCC2)cc1 | – | -29.7
COc1ccc(N=C2C=CC(=O)O2)cc1 | 8.91 µM (active) | –
O=C(/C=C/c1ccc(Cl)cc1)Nc1ccc(Br)cn1 | – | -16.9
Cc1noc(C)c1S(=O)(=O)N(C)C[C@H]1Oc2ccc(NC(=O)C3CC3)cc2C(=O)N([C@H](C)CO)C[C@@H]1C | – | 12.5
COc1ccc(-c2csc3nc(-c4ccccc4F)oc(=O)c23)cc1OC | – | 26.5
CN(C)CC1Oc2ccccc2OC1(O)c1ccccc1 (centres undefined) | 10 µM (active) | –

Source: PubChem BioAssay AID651644 (National Center for Advancing Translational Sciences (NCATS), 2012)
